Data taken from PubChem BioAssay AID1159580 (chemical genetic matrix, 2015).
“And” between values parts separate entries of the source, which are not always exact repeats. Equal values may be shown once. Among all 5,500 compounds or so, about 2,000 (36%) were called active. Roughly 18% stayed inconclusive and do not appear here. Cut-off read from the data, not from the text of the source: active = normalized growth mostly below about 0.91 (no sharp cut-off); inconclusive = no clear call, values can overlap the other calls; inactive = mostly above about 0.92. This is one part of the list.

Assay: chemical genetic growth profiling, strain panel (AID 1159580);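 note: tested at 20 µM; growth read once vehicle control cultures reached saturation at 30 °C; 1 = growth at the plate median or of vehicle wells; lower values mean less growth of the strain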
Conditions: S. cerevisiae deletion strains, growth OD

Measured: normalized growth

COc1ccc(C(=O)CC(=O)c2ccc(C(C)(C)C)cc2)cc1
inactive: locus YAL013W, strain DEP1, hits give low values 0.998 | locus YAL021C, strain ccr4, hits give low values 0.999 | locus YAL026C, strain drs2, hits give low values 0.996 | locus YAL030W, strain snc1, hits give low values 0.993 | locus YBL061C, strain skt5, hits give low values 0.99 | locus YBR009C, strain hhf1, hits give low values 0.976 | locus YBR021W, strain FUR4, hits give low values 0.979 | locus YBR023C, strain chs3, hits give low values 0.987 | locus YBR171W, strain sec66, hits give low values 1.03 | locus YBR229C, strain ROT2, hits give low values 0.997 | locus YBR231C, strain swc5, hits give low values 0.997 | locus YBR279W, strain paf1, hits give low values 0.991 | locus YCL011C, strain gbp2, hits give low values 0.995 | locus YCL016C, strain dcc1, hits give low values 0.984 | locus YCL029C, strain bik1, hits give low values 1.01 | locus YCL069W, strain vba3, hits give low values 0.993 | locus YCR088W, strain abp1, hits give low values 0.99 | locus YDL005C, strain med2, hits give low values 0.983 | locus YDL035C, strain GPR1, hits give low values 0.954 | locus YDL040C, strain nat1, hits give low values 0.98 | locus YDL074C, strain BRE1, hits give low values 0.933 | locus YDL101C, strain DUN1, hits give low values 0.99 | locus YDL134C, strain PPH21, hits give low values 1.01 | locus YDL185W, strain tfp1, hits give low values 1 | locus YDL192W, strain arf1, hits give low values 1 | locus YDR001C, strain nth1, hits give low values 0.995 | locus YDR069C, strain doa4, hits give low values 0.989 | locus YDR101C, strain arx1, hits give low values 1 | locus YDR137W, strain rgp1, hits give low values 0.918 | locus YDR150W, strain NUM1, hits give low values 0.999 | locus YDR159W, strain sac3, hits give low values 1.01 | locus YDR162C, strain NBP2, hits give low values 0.851 | locus YDR195W, strain ref2 1.01 | locus YDR297W, strain sur2, hits give low values 1 | locus YDR318W, strain mcm21, hits give low values 0.994 | locus YDR334W, strain swr1, hits give low values 1.02 | locus YDR335W, strain msn5, hits give low values 1 | locus YDR388W, hits give low values 1.01 | locus YDR392W, strain spt3, hits give low values 1.02 | locus YDR502C, strain sam2, hits give low values 1.01 | locus YEL003W, strain gim4, hits give low values 0.992 | locus YEL037C, strain rad23, hits give low values 0.992 | locus YEL061C, strain CIN8 (second series), hits give low values 0.976 | locus YEL061C, strain CIN8, hits give low values 0.96 | locus YER015W, strain faa2, hits give low values 0.997 | locus YER016W, strain bim1, hits give low values 0.983 | locus YER110C, hits give low values 1.01 | locus YER111C, strain swi4, hits give low values 0.995 | locus YER155C, strain BEM2 (second series), hits give low values 1.01 | locus YER155C, strain BEM2, hits give low values 0.94 | locus YER167W, strain BCK2, hits give low values 0.987 | locus YFR010W, strain ubp6, hits give low values 1 | locus YGL078C, strain dbp3, hits give low values 0.996 | locus YGL086W, strain mad1, hits give low values 0.991 | locus YGL167C, strain pmr1, hits give low values 0.982 | locus YGL173C, strain kem1, hits give low values 0.989 | locus YGL227W, strain vid30, hits give low values 0.982 | locus YGL240W, strain doc1, hits give low values 0.986 | locus YGL248W, strain PDE1, hits give low values 0.986 | locus YGL253W, strain hxk2, hits give low values 0.99 | locus YGR078C, strain PAC10, hits give low values 0.931 | locus YGR135W, strain pre9, hits give low values 0.997 | locus YGR229C, strain SMI1, hits give low values 0.83 | locus YGR252W, strain gcn5, hits give low values 1.02 | locus YHR013C, strain ard1, hits give low values 0.945 | locus YHR027C, strain rpn1, hits give low values 0.992 | locus YHR030C, strain SLT2, hits give low values 0.929 and 0.981 | locus YHR079C, strain IRE1 (second series), hits give low values 1 | locus YHR079C, strain IRE1, hits give low values 0.984 | locus YHR094C, strain hxt1, hits give low values 1 | locus YHR129C, strain ARP1, hits give low values 1 | locus YHR142W, strain chs7, hits give low values 0.956 | locus YHR200W, strain rpn10, hits give low values 1 | locus YIL066C, strain RNR3, hits give low values 0.992 | locus YIL073C, strain SPO22, hits give low values 0.872 | locus YIL125W, strain kgd1, hits give low values 0.993 | locus YIR030C, strain dcg1, hits give low values 0.998 | locus YJL092W, strain hpr5, hits give low values 0.993 | locus YJL095W, strain BCK1 (second series), hits give low values 0.967 | locus YJL095W, strain BCK1, hits give low values 0.958 and 0.995 | locus YJL115W, strain asf1, hits give low values 1.01 | locus YJL129C, strain trk1, hits give low values 0.918 | locus YJL134W, strain LCB3, hits give low values 1 | locus YJL154C, strain vps35, hits give low values 0.993 | locus YJL166W, strain qcr8, hits give low values 0.976 | locus YJL168C, strain set2, hits give low values 1 | locus YJL187C, strain SWE1 (second series), hits give low values 1.01 | locus YJL187C, strain SWE1, hits give low values 1 | locus YJR043C, strain POL32, hits give low values 1 | locus YJR066W, strain TOR1, hits give low values 0.97
active: locus YJL164C, strain tpk1, hits give low values 0.913
